Here are results for 24 compounds from PubChem BioAssay (EPA / NIEHS).

Each structure is given as a SMILES string. Where “and” joins values, the source holds several entries; their conditions need not be identical. Equal entries are not always repeated. Results filed as inconclusive are left out. The source holds several records for some structures; these can differ, active in one and inactive in another. Calls of active or inactive are those of the source. How the source made its calls: active means hit-call score of the fitted dose curve at least 0.9, where 1 is the maximum; inconclusive means response in the unintended direction; inactive means score below 0.9.

Assay [1] addresses human Elastase, ELANE (gene 1991) (UniProt P08246). As to the kind of experiment: NVS_ENZ_hElastase: NovaScreen (NVS) Enzymatic Assay for human Elastase (AID 2283153). The procedure, abridged:
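Cell-free elastase from human neutrophils, 1.5 h after dosing, activity read by absorbance. Primary screen in duplicate at 25 uM; hits (e.g., 30% inhibition) rerun in singleton concentration-response up to 50 uM, fitted versus DMSO.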

Assay [2] has as its target human Dual Specificity Protein Phosphatase 3 (DUSP3), DUSP3 (gene 1845) (UniProt P51452). Put plainly: NVS_ENZ_hDUSP3: NovaScreen (NVS) Enzymatic Assay for human Dual Specificity Protein Phosphatase 3 (DUSP3) (AID 2283152). The procedure, abridged: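 Cell-free assay with recombinant human DUSP3 and fluorogenic substrate, read by fluorescence intensity. Primary screen ran duplicate at 25 uM; actives followed up in concentration series; loss of signal versus DMSO scored.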

Assay [3] concerns the target human Colony Stimulating Factor 1 Receptor (CSF1R), CSF1R (gene 1436) (UniProt P07333). As to the kind of experiment: NVS_ENZ_hCSF1R: NovaScreen (NVS) Enzymatic Assay for human Colony Stimulating Factor 1 Receptor (CSF1R) (AID 2283150). The procedure, abridged:
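Cell-free recombinant human CSF1R kinase with fluorescent substrate, product separated by electrophoretic mobility shift; read 1 h after dosing. Primary screen at 25 uM in duplicate, actives then in concentration-response up to 50 uM, relative to DMSO.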

The next assay addresses CDK2 (gene 1017) (UniProt P24941). Put plainly: NVS_ENZ_hCDK2: NovaScreen (NVS) Enzymatic Assay for human Cyclin-Cependent Kinase 2 (CDK2) (AID 2283144). Put shortly: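 Cell-free recombinant human CDK2 with fluorescent substrate, product separated by electrophoretic mobility shift; 1 hr read. Primary screen at 25 uM in duplicate, actives retested in concentration-response up to 50 uM; loss of signal versus DMSO.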

The target of assay [4] is human Aurora Kinase A - serine/threonine-protein Kinase 6 (AurA), AURKA (gene 6790) (UniProt O14965). As to the kind of experiment: NVS_ENZ_hAurA: NovaScreen (NVS) Enzymatic Assay for human Aurora Kinase A - serine/threonine-protein Kinase 6 (AurA) (AID 2283142). Put shortly:
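Cell-free enzymatic assay with human Aurora A, 1 hour after dosing. Fluorescent substrate turnover detected after electrophoretic mobility shift separation of substrate and product. Screened at 25 uM, actives retested in concentration-response up to 50 uM.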

The target in assay [5] is human Caspase 8 (CASP8), CASP8 (gene 841) (UniProt Q14790). As to the kind of experiment: NVS_ENZ_hCASP8: NovaScreen (NVS) Enzymatic Assay for human Caspase 8 (CASP8) (AID 2283146). The procedure, abridged:
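E. coli-expressed enzyme was used in a cell-free fluorogenic substrate assay read 1 h after dosing. Loss of signal was scored relative to DMSO, and the primary screen was run in duplicate at 25 uM.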

Assay [6] concerns the target human Casein Kinase 1-delta (CK1D), CSNK1D (gene 1453) (UniProt P48730). As to the kind of experiment: NVS_ENZ_hCK1D: NovaScreen (NVS) Enzymatic Assay for human Casein Kinase 1-delta (CK1D) (AID 2283148). Put shortly: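 Recombinant human CK1-delta, cell-free; fluorescent substrate with electrophoretic mobility-shift separation of product, read 1 h after dosing. Single 25 uM duplicate screen, then concentration-response up to 50 uM; loss of signal vs DMSO.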

Assay [7] deals with human Epidermal Growth Factor Receptor (EGFR), EGFR (gene 1956) (UniProt P00533). Put plainly: NVS_ENZ_hEGFR: NovaScreen (NVS) Enzymatic Assay for human Epidermal Growth Factor Receptor (EGFR) (AID 2283151). Put shortly: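 Cell-free kinase assay, fluorescence plus electrophoretic mobility shift separating substrate and product, read 1 hour after dosing; loss of signal vs DMSO. Duplicate screen at 25 uM, then concentration-response to 50 uM.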

Assay [8] has as its target human Casein Kinase 2- alpha 2 beta 2 (CK2a2b2), CSNK2A1 (gene 1457) (UniProt P68400). Put plainly: NVS_ENZ_hCK2a2b2: NovaScreen (NVS) Enzymatic Assay for human Casein Kinase 2- alpha 2 beta 2 (CK2a2b2) (AID 2283147). Put shortly:
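Cell-free recombinant CK2 α2β2 holoenzyme with a fluorescent peptide substrate; product separated by electrophoretic mobility shift and read 1 h after dosing. Single-point screen at 25 uM in duplicate; actives were followed with concentration-response up to 50 uM versus DMSO.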

Assay [9] concerns the target human Ephrin type-B Receptor 1 (EphB1), EPHB1 (gene 2047) (UniProt P54762). Put plainly: NVS_ENZ_hEphB1: NovaScreen (NVS) Enzymatic Assay for human Ephrin type-B Receptor 1 (EphB1) (AID 2283154). On the procedure:
NVS_ENZ_hEphB1 is a biochemical, single-readout assay that uses extracted gene-proteins in a cell-free assay. Measurements were taken 1 hour after chemical dosing in a 384-well plate.NVS_ENZ_hEphB1 is one of one assay component(s) measured or calculated from the NVS_ENZ_hEphB1 assay. It is designed to make measurements of enzyme activity, a form of enzyme reporter, as detected with fluorescence intensity signals by Fluorescence and electrophoretic mobility shift technology.Data from the assay component NVS_ENZ_hEphB1 was analyzed into 1 assay endpoint. This assay endpoint, NVS_ENZ_hEphB1, was analyzed in the positive analysis fitting direction relative to DMSO as the negative control and baseline of activity. Using a type of enzyme reporter, loss-of-signal activity can be used to understand changes in the enzymatic activity as they relate to the gene EPHB1. Furthermore, this assay endpoint can be referred to as a primary readout, because this assay has produced multiple assay endpoints where this one serves a enzymatic activity function. To generalize the intended target to other relatable targets, this assay endpoint is annotated to the kinase intended target family, where the subfamily is receptor tyrosine kinase.
Binding assays used specific radioligands (tritiated, iodinated) with non-radioactive competitive displacement ligands in agonist or antagonist protocols (as indicated) and various reference compounds and inhibitors to titrate specific binding to receptors and transporters. Most enzyme assays (CYPs, kinases, phosphatases, proteases, HDACs) used recombinant protein and specific substrates (fluorescence mostly, some colorimetric and radioactive) and inhibitors, followed by a biochemical separation of substrate and product. All assays for the biochemical HTS were initially run in duplicate at a single concentration (10 uM for CYP450 assays and 25 uM for all others). […] Each assay was run with positive and negative controls, and concurrent controls on every plate. The follow-up (secondary) screen tested active chemical-pairs in concentration series, as well as a few additional assays not tested in the primary screen, some selected negative inactives, and several cases re-run in the concentration series for confirmatory purposes.

Sequence of human Casein Kinase 2- alpha 2 beta 2 (CK2a2b2), CSNK2A1 (gene 1457) (P68400 whole entry, looked up): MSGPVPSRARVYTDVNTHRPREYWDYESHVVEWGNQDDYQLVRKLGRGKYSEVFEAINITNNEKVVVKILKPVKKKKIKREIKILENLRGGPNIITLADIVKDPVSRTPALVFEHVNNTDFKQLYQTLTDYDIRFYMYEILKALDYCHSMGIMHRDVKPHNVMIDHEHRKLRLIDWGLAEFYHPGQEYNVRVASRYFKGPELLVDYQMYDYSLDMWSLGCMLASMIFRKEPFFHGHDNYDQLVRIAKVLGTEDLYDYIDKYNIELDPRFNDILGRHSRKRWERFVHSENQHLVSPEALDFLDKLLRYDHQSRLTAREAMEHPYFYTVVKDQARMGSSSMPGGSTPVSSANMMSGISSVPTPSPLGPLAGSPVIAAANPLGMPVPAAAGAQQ
Sequence of human Elastase, ELANE (gene 1991) (P08246 whole entry, looked up): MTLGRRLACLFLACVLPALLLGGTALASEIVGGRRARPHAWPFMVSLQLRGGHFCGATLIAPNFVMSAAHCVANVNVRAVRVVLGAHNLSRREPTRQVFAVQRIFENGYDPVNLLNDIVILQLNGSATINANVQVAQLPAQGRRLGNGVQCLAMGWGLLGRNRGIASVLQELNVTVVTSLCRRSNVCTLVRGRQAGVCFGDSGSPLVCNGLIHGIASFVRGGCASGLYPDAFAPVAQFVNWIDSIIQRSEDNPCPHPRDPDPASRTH
Sequence of human Casein Kinase 1-delta (CK1D), CSNK1D (gene 1453) (P48730 whole entry, looked up): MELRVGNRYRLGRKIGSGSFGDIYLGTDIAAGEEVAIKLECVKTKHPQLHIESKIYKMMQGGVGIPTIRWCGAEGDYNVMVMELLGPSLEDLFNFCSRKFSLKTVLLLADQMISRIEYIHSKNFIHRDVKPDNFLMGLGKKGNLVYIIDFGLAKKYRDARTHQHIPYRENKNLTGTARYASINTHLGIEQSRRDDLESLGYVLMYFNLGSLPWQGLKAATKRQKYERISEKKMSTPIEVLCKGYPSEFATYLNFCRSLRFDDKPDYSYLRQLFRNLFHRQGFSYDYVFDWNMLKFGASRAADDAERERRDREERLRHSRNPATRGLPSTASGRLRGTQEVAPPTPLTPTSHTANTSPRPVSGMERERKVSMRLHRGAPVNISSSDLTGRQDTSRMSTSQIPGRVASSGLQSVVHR
Sequence of human Dual Specificity Protein Phosphatase 3 (DUSP3), DUSP3 (gene 1845) (P51452 whole entry, looked up): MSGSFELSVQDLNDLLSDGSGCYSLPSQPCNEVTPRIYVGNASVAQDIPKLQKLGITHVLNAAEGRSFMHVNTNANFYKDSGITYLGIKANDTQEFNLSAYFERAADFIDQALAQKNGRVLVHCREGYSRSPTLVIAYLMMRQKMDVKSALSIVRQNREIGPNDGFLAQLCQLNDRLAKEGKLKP
Sequence of human Caspase 8 (CASP8), CASP8 (gene 841) (Q14790 whole entry, looked up): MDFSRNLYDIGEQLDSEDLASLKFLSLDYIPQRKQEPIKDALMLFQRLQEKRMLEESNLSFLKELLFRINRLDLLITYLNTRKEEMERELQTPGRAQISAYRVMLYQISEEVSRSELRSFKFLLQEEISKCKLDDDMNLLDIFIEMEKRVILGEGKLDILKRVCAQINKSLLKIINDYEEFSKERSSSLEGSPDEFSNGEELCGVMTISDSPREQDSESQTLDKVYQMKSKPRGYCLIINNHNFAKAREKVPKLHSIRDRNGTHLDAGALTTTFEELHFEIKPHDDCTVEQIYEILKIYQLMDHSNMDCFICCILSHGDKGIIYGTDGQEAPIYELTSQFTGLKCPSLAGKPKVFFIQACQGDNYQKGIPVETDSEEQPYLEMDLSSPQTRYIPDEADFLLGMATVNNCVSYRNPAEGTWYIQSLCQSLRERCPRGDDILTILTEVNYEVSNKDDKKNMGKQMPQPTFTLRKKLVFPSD
Sequence of human Ephrin type-B Receptor 1 (EphB1), EPHB1 (gene 2047) (P54762 whole entry, looked up): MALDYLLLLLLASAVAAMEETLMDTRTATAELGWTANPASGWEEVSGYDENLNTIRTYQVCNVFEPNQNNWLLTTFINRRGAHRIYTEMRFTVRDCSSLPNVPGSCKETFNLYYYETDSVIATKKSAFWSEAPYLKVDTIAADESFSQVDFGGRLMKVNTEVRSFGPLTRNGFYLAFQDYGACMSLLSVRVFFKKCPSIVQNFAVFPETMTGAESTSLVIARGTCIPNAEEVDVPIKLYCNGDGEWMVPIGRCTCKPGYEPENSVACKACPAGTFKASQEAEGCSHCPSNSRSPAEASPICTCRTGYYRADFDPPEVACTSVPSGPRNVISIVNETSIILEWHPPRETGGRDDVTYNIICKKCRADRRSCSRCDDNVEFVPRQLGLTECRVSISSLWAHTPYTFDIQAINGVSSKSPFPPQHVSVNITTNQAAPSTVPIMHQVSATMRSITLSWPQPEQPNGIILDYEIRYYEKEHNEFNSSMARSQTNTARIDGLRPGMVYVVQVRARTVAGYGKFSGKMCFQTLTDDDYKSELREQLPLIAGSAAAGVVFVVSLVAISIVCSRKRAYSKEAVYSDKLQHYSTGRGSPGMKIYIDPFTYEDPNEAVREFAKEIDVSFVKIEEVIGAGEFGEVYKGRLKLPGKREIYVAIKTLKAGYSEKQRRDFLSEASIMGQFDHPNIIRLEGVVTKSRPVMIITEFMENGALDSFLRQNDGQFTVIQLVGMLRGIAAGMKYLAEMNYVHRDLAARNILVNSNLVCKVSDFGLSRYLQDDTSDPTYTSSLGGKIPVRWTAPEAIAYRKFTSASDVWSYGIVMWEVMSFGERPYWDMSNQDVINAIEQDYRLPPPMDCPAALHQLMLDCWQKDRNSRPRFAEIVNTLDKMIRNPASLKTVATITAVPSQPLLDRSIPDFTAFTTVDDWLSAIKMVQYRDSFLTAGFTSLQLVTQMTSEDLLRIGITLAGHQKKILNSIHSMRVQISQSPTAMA
Sequence of human Colony Stimulating Factor 1 Receptor (CSF1R), CSF1R (gene 1436) (P07333 whole entry, looked up): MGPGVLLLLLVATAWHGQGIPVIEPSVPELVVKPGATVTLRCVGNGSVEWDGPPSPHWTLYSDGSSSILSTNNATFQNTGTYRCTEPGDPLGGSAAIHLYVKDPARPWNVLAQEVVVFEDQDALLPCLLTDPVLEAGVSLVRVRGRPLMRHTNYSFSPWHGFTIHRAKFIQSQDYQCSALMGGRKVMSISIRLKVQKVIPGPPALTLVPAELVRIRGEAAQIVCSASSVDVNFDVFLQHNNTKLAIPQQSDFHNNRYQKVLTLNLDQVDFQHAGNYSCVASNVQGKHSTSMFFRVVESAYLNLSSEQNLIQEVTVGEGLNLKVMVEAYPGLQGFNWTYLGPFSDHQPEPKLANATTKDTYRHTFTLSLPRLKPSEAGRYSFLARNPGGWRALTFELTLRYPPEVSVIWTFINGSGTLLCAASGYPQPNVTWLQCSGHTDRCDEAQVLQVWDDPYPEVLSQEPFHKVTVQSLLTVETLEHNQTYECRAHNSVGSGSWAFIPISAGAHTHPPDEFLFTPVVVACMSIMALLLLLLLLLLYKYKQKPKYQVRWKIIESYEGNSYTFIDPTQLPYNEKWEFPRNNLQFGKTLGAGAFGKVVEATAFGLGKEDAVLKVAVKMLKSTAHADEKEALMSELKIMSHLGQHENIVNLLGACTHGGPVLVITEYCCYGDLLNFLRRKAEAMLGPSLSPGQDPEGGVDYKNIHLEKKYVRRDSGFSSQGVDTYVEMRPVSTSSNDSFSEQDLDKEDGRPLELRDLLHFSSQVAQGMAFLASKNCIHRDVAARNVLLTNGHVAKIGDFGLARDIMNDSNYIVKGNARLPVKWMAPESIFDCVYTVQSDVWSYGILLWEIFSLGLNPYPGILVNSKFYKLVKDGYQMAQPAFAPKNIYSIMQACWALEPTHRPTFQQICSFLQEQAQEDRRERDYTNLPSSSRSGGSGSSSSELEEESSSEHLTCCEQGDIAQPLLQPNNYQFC
Sequence of human Aurora Kinase A - serine/threonine-protein Kinase 6 (AurA), AURKA (gene 6790) (O14965 whole entry, looked up): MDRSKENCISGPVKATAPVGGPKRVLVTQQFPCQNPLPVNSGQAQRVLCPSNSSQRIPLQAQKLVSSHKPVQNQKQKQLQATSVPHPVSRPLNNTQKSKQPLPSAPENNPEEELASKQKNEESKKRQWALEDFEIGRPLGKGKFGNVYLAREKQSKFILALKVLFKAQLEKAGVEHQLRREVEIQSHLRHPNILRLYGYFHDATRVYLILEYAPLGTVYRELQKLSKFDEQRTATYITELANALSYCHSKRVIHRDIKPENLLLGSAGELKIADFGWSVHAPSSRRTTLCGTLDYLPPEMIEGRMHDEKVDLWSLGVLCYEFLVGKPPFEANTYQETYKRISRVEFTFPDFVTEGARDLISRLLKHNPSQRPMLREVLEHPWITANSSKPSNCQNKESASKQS

For `COP(=S)(OC)Oc1ccc([N+](=O)[O-])cc1`, in [1], the call was inactive. As to `CCCN(CCOc1c(Cl)cc(Cl)cc1Cl)C(=O)n1ccnc1`, in assay [2], the outcome was inactive. As to `CCOC1Oc2ccc(OS(C)(=O)=O)cc2C1(C)C` (centres undefined), in assay [3], the result was inactive. As to `CC1(C)C(C=C(Cl)Cl)C1C(=O)OC(C#N)c1ccc(F)c(Oc2ccccc2)c1` (centres undefined), the compound was called inactive in [3] and in assay [1]. As to `CN1CSC(=S)N(C)C1`, the call with CDK2 (gene 1017) was inactive. `O=C(NC(=O)c1c(F)cccc1F)Nc1ccc(OC(F)(F)C(F)OC(F)(F)F)c(Cl)c1` (centres undefined): the compound was classed as inactive in [1]. The AC50 is the midpoint of the concentration-response curve, whichever way the signal moves. For `O=S(=O)(O)C(F)(F)C(F)(F)C(F)(F)C(F)(F)C(F)(F)C(F)(F)C(F)(F)C(F)(F)F`, the AC50 in assay [4] is 25.4 µM (active) and 27.4 µM (active); in assay [6] it was 22 µM (active) and 39 µM (active); in assay [3] it was 18.6 µM (active) and 43.9 µM (active); in [7], 25 µM (active) and 17.4 µM (active); in [2] it was 35.6 µM (active). In addition, the compound was classed as inactive in [5], in assay [2] and in assay [1].

Turning to `O=C(Nc1ccccc1)Nc1cnns1`, the compound was called inactive in [4]. Further, in assay [8], the half-maximal activity concentration (AC50) is 10.9 µM (active). As to `CC(C)(C)C(O)C(Oc1ccc(Cl)cc1)n1cncn1` (centres undefined), in assay [3], the result was inactive. As for `COc1nn(CSP(=S)(OC)OC)c(=O)s1`, the call in assay [5] was inactive. `Oc1cc(Cl)ccc1Oc1ccc(Cl)cc1Cl`: the result in assay [5], in assay [3], in [2] and in assay [1] was inactive. For `CCOc1nc(NC)nc(NC(=O)NS(=O)(=O)c2ccccc2C(=O)OC)n1`, the AC50 in [6] was 18.4 µM (active).

In the case of `Oc1ccc(Cl)cc1Cc1ccccc1`, the AC50 in [6] was 25.2 µM (active) and 21.9 µM (active). Also, the compound was called inactive in [2] and in assay [9]. Turning to `CCC(C)(NC(=O)c1cc(Cl)c(C)c(Cl)c1)C(=O)CCl` (centres undefined), the call in [8] was inactive. As for `CC[C@H](C)[C@H]1O[C@]2(C=C[C@@H]1C)C[C@@H]1C[C@@H](C/C=C(\C)[C@@H](O[C@H]3C[C@H](OC)[C@@H](O[C@H]4C[C@H](OC)[C@@H](O)[C@H](C)O4)[C@H](C)O3)[C@@H](C)/C=C/C=C3\CO[C@@H]4[C@H](O)C(C)=C[C@@H](C(=O)O1)[C@]34O)O2` (tested in a mixture with another compound), the AC50 in assay [2] was 2.74 µM (active). Moreover, the result in assay [9] was inactive. For `O=C(O)C(F)(F)C(F)(F)C(F)(F)C(F)(F)C(F)(F)C(F)(F)C(F)(F)F`, the result in [4], in assay [2] and in assay [1] was inactive.

For `C[C@H]1[C@H](c2ccc(Cl)cc2)SC(=O)N1C(=O)NC1CCCCC1`, in assay [5], the compound was called inactive.

Turning to `N#Cc1c(Cl)c(Cl)c(Cl)c(C#N)c1Cl`, in assay [4], the compound was called inactive. The AC50 in assay [8] was 33.6 µM (active); in [2] it was 17.7 µM (active).

Consider `O=C(O)COc1ccc(Cl)cc1Cl`, for which the AC50 in [8] was 19.7 µM (active). The outcome in assay [9] was inactive. As for `CNC(=O)CSP(=S)(OC)OC`, the compound was classed as inactive in assay [9].

With `CCC(C)(C)C(=O)OC1=C(c2ccc(Cl)cc2Cl)C(=O)OC12CCCCC2`, in [4], the compound was classed as inactive.

As for `O=C1c2ccccc2C(=O)N1SC(Cl)(Cl)Cl`, the outcome in assay [5] was inactive. For the compound `O=C(O)CCCOc1ccc(Cl)cc1Cl`, the AC50 in [8] was 19 µM (active).

Regarding `CC(C)N(C(=O)COc1nnc(C(F)(F)F)s1)c1ccc(F)cc1`, in the assay with CDK2 (gene 1017), the compound was classed as inactive.
